From PubChem BioAssay AID485297 (National Center for Advancing Translational Sciences (NCATS), 2010)
In all, about 320,000 compounds went through this assay and about 9,100 (2.8%) were called active. Roughly 3% stayed inconclusive and do not appear here. Calls come from the whole dose curve; as a rule, active = well fitted activation curve with a large enough effect; inconclusive = small, poorly fitted or top-dose-only effect; inactive = no such curve, though single readings can be large or run the other way. The sample as a whole holds a higher share of actives than the screen did.

Assay: qHTS Assay for Rab9 Promoter Activators; note: nearly all actives have a fitted effect of over 60% in size
Details: Huh7 Rab9 promoter-luciferase reporter, luminescence, 24 h; series mostly up to 9.22 µM
Summary of the method: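 Luciferase signal after 10 min detection reagent at ambient indicates Rab9 promoter upregulation; stably transfected Huh7 cells were treated 24 h with compound in DMSO at 37 °C, 5% CO2.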
Potency is the fitted concentration of half-maximal effect.

Potency, active:
CC(=O)Nc1cccc(C(=O)OCC(=O)c2ccc3c(c2)OCO3)c1 89.1 nM
Cc1cccc(NC(=O)/C=C/c2ccc3c(c2)OCO3)n1 562 nM
Cc1cccc(/C(N)=N/OC(=O)c2ccccc2Cl)c1 891 nM
Cc1cc(C)nc(Nc2n[nH]c(-c3ccccc3N)n2)n1 501 nM
O=C(Nc1ncccc1O)c1ccc(C(=O)c2ccccc2)cc1 4470 nM
O=C(Nc1ccccc1)c1cc2ccccc2[nH]1 2510 nM
CCc1ccc(NC2Nc3cc(C)nn3S2)cc1 (centres undefined) 3550 nM
O=C(Nc1ccccc1F)c1ccc2c(c1)OCO2 2820 nM
O=C(CSc1nnc(-c2ccc([N+](=O)[O-])cc2)o1)Nc1ccccn1 398 nM
COc1ccc(-c2noc(-c3ccc(C)cc3)n2)cc1 2000 nM
S=C(NCCc1ccccc1)N1CCCCC1 3160 nM
O=C(Nc1ccc(Cl)cc1)c1ccsn1 1780 nM
CC(C)CCNC(=O)c1ccc2c(Cl)c3c(nc2c1)CCC3 794 nM
CCC(=O)NC(=Nc1nc2ccccc2s1)NC(=O)CC 3550 nM
Cc1ccc(NC(=O)NC(=O)c2ccccc2)cc1F 398 nM
OCCCN1c2ccccc2Nc2nnc(-c3ccccc3)cc21 2000 nM
Cc1ccc2c(N)c(C(=O)c3ccccc3)sc2n1 3160 nM
O=C(NNC(=O)c1ccc(Cl)cc1Cl)c1cccs1 3550 nM
N#Cc1ccc(C2N=C(c3ccccc3)NO2)cc1 (centres undefined) 1780 nM
O=C(Nc1ccccc1Cl)c1ccc2nsnc2c1 2510 nM
Cc1occc1C(=O)Nc1nnc(C2CCCCC2)s1 2820 nM
CC(=O)c1sc(NC(=O)c2ccc(C)cc2)nc1C 1780 nM

Potency, inactive:
CC1(C(=O)OCC(=O)Nc2ncc(Cl)cc2Cl)CC1(Cl)Cl (centres undefined)
CCOc1ncccc1C(=O)OCC(=O)c1c[nH]c2ccccc12
O=[N+]([O-])c1ccc(NC(=S)N2CCN(c3ccccn3)CC2)cc1
Cc1ncc(CC(=O)n2cc(C(=O)c3cc(Cl)ccc3O)cn2)s1
Cc1ccc(S(=O)(=O)Nc2nc(C)cc(N/N=C/c3ccc(O)cc3)n2)cc1
COc1cccc(NC(=O)CN(C)C(=O)/C=C/c2cn(-c3ccccc3)nc2-c2cccs2)c1
COc1cccc(NC(=O)CN(C)C(=O)c2cc(C3CC3)nn2-c2ccccc2)c1
CCC(C)N(C(=O)CSc1ncnc2c1cnn2-c1ccccc1)C1CCS(=O)(=O)C1 (centres undefined)
COc1ccc(OC)c(NC(=O)c2cnn(-c3ccccc3Cl)c2NC(=O)c2ccco2)c1
CCO/N=C(/C)c1c(O)cc(-c2ccccc2)n(-c2ccccc2)c1=O
COc1ccc(NS(=O)(=O)c2cc(NC(=O)CC(=O)c3ccc([N+](=O)[O-])cc3)ccc2C)cc1
O=C(N/C(=C\c1ccc([N+](=O)[O-])cc1)C(=O)N1CCOCC1)c1cccc(Br)c1
CC(C#N)(NC(=O)CN1CCN(S(=O)(=O)c2cc(C(F)(F)F)ccc2Cl)CC1)C1CC1 (centres undefined)
Cc1nc2cc(-c3ccc(F)cc3)nn2c(N2CCOCC2)c1C
CCN(CC(=O)Nc1ccccc1OC)C(=O)CC1CC2CCC1C2 (centres undefined)
CC(C)N(Cc1nc(-c2ccc3c(c2)OCO3)no1)CC1CCC(=O)N1 (centres undefined)
Cc1c([N+](=O)[O-])c(N)nn1C
Cc1ccc(SCCC(=O)NCc2ccccn2)cc1
O=C(/C=C/c1cccc([N+](=O)[O-])c1)OCC(=O)N1CCOCC1
COc1ccc(OCc2n[nH]c(=S)n2N)cc1
CC(C)N(Cc1nnc(-c2ccccc2Br)o1)C(=O)c1cc(Cl)nc2ccccc12
O=C(COC(=O)c1c(Cl)cccc1Cl)Nc1cccc(S(=O)(=O)NC2=NCCCCC2)c1
O=C(COc1ccccc1O)NC1CCCC1
CC(C)Cc1nnc(NC(=O)CCc2ccccc2)s1
Cc1csc(NC(=O)C2CCN(S(=O)(=O)c3ccccc3)CC2)n1
C=CCC(NC(=O)Cc1ccccc1)C(=O)NCCC (centres undefined)
O=C(O)Cc1sc(-c2ccccc2)nc1-c1cccs1
c1ccc(C2CCC(N3CCC(N4CCCCC4)CC3)CC2)cc1 (centres undefined)
CC1CCCCC12NC(=O)N(CC(=O)OCC(=O)NCc1ccc(F)cc1)C2=O (centres undefined)
COc1ccc(NC(=O)c2ccc(C#CC(C)(C)O)cc2)cc1
O=C(C1CCC1)N1CCN(S(=O)(=O)c2ccc([N+](=O)[O-])cc2)CC1
Cc1cc(C)cc(NC(=O)C(c2ccccc2)N2CCN(CC(=O)N3CCCC3)CC2)c1 (centres undefined)
COc1ccc(S(=O)(=O)Nc2ccc3cn[nH]c3c2)cc1[N+](=O)[O-]
O=C(COC(=O)Cc1ccccc1F)NCCc1ccccc1
Cc1ccc(NC(=O)Cn2nnc(C(=O)NCc3ccco3)c2N)c(C)c1
Cc1ccc(NC(=O)c2cccc(S(=O)(=O)N3CCCc4ccccc43)c2)nc1
COc1ccccc1OCCNC(=O)CCNC(=O)c1ccccc1Cl
O=C1N/C(=N\N=C\c2ccco2)SC1Cc1ccc(F)cc1 (centres undefined)
CCOc1cc(/C=C/C(=O)OCC(=O)NCCN2C(=O)CSC2=O)ccc1OCC(C)C
CCOC(=O)c1cc2ccccc2n1CC(=O)c1ccccc1
COc1cccc(NC(=O)COC(=O)/C=C/c2ccco2)c1
CC(=O)Nc1ccc(NC(=O)CSc2nnnn2C2CCCCC2)cc1
C=CCn1c(C)cc(C2=NNC(=NCC)SC2)c1C
CC(=O)Nc1ccc(S(=O)(=O)N(C)c2nc3ccccc3nc2Cl)cc1
Cc1cc(NC(=O)CCC(=O)N(CC(=O)NCC2CCCO2)c2ccccc2)no1 (centres undefined)
COc1cccc(-n2c(SCC(=O)NC3CCS(=O)(=O)C3)nc3ccccc3c2=O)c1 (centres undefined)
Cc1ccc(NC(=O)Cn2c(C)csc2=O)cc1
CC(=O)Nc1ccc(S(=O)(=O)N2CCn3cccc3C2C)cc1 (centres undefined)
CCS(=O)(=O)C1=NSC2=NC(=O)/C(=C\c3cc(C)n(-c4cccc(OC)c4)c3C)C(=N)N21
N#C/C(=C(/O)COC(=O)COc1ccc(Cl)cc1)c1nc2ccccc2[nH]1
COc1ccc(OCCCC(=O)NCCc2ccccc2)cc1
C=CC(=O)OCCOCCOCCOCCOC(=O)C=C
CC(C(=O)N1CCc2ccccc21)N(C)CC(=O)Nc1ccc(F)cc1 (centres undefined)
COc1ccc(/C(O)=C2/C(=O)C(=O)N(c3nc(C)c(C)s3)C2c2ccco2)cc1 (centres undefined)
COc1ccc(OCC(=O)Nc2nnc(-c3ccco3)s2)cc1
C[C@H](OC(=O)n1ccnc1)[C@@H]1O[C@@]2(C)CCC[C@@H]1O2
CCOC(=O)c1ccc(NC(=S)Nc2cc(C)cc(C)n2)cc1
CC(=O)c1ccc(N2CCN(C(=O)CCc3ccccc3)CC2)cc1
Cc1ccc(S(=O)(=O)N2CCOCC2)cc1NC(=O)COC(=O)c1cnccn1
Cc1ccc(S(=O)(=O)N(C)C)cc1NC(=O)c1ccc(-n2cncn2)c([N+](=O)[O-])c1
O=C(CN1CCN(C2CCS(=O)(=O)C2)CC1)N1N=C(c2ccc(Cl)cc2)CC1c1ccco1 (centres undefined)
O=C(NCCC1=CCCCC1)C1CCN(Cc2cnn(-c3ccccc3)c2-n2cccc2)CC1
O=C(Nc1ccccc1N1CCN(c2ccccc2)CC1)c1cccc(F)c1
O=C(CSc1ccccc1)Nc1cccc(S(=O)(=O)N2CCOCC2)c1
Cc1nc2cc(NC(=O)NC3CC3)ccc2n1C
Nc1ncnc2c1c(I)cn2[C@@H]1C[C@H](N)[C@@H](O)[C@H]1O
CC(C)CN(C(=O)c1cccc(S(=O)(=O)N2CCCCC2)c1)C1CCS(=O)(=O)C1 (centres undefined)
Cc1c(C(=O)NNC(=O)c2ccncc2)oc2ccccc12
O=c1ccc(S(=O)(=O)N2CCCC2)cn1Cc1nc(-c2ccccc2)no1
O=C(CNC(=O)c1cc2c(s1)CCC2)Nc1ccccc1Br
O=C(CN1CCN(S(=O)(=O)c2ccc(Cl)s2)CC1)N1CCCCC1
O=C(CCCc1ccccc1)NCc1ccccc1
O=C(NC1CCCC1)c1ccc(Br)s1
CN(CCN1CCOCC1)Cc1nc(-c2ccc3c(c2)OCO3)no1
CN(C)C(=O)COC(=O)c1cccc(S(=O)(=O)N2CC3(C)CC2CC(C)(C)C3)c1 (centres undefined)
COc1ccc2oc(=O)c(C(=O)N3CCCc4ccccc43)cc2c1
CCNC(=O)CC1C(=O)N(c2ccc(OC)cc2)C(=S)N1CCc1ccncc1 (centres undefined)
Cc1noc(C)c1COc1ccc(C(=O)NCCOc2ccccc2)cc1
CS(=O)(=O)c1ccc2nc(NC(=O)C3CCCCC3)sc2c1
COc1ccc2nc(C)cc(Nc3cccc(C(=O)O)c3)c2c1
CN(CCOc1ccccc1)C(=O)c1cc(-c2ccco2)nc2ccccc12
CCOc1ccc(C(=O)CCC(=O)NC2=NCCS2)cc1
